Each structure is given as a SMILES string. Values joined by “and” are separate entries in the source; they are usually repeats but may differ in a detail not shown here. Equal values may be shown once. A structure can be active in one record and inactive in another. Active and inactive are the calls of the source. The calls were made as follows: active = hit-call score of the fitted dose curve at least 0.9, where 1 is the maximum; inactive = score below 0.9.

For orientation: AC50 means the concentration at which the activity in the assay is half-maximal.

Chain of Nuclear factor erythroid 2-related factor 2 (Homo sapiens) (Q16236 whole entry, looked up): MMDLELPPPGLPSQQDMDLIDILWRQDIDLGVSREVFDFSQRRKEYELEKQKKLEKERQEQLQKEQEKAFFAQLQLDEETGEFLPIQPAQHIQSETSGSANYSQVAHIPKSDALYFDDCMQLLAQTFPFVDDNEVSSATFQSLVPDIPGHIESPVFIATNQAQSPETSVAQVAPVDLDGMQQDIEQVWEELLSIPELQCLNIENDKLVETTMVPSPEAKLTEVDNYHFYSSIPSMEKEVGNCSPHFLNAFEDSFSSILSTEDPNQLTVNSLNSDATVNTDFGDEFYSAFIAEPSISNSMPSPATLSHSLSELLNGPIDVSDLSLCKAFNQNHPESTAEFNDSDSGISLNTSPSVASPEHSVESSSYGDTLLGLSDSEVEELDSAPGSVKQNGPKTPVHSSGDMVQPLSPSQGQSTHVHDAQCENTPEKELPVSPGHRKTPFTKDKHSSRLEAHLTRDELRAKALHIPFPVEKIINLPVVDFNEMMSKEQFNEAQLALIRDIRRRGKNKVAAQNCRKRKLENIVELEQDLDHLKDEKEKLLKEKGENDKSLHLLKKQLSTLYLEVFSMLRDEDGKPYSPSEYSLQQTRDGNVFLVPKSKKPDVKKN

Read-out in the first test: Pyruvate Dehydrogenase Kinase 4 (PDK4), PDK4 (gene 5166)
Kind of test: LTEA_HepaRG_PDK4: Life Technologies and Expression Analysis (LTEA) Assay for Pyruvate Dehydrogenase Kinase 4 (PDK4) using HepaRG (AID 2283525). The note with it: mRNA level, 48 h; actives raise or lower the signal. Summed up: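 In this multiplexed human HepaRG expression assay, cells are treated 48 h with test chemicals across an eight-point range starting at 100 uM. PDK4 mRNA changes, normalized to ACTB/GAPDH/POLR2A, are fitted in both directions relative to vehicle.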
Consider `CCOC(=O)C(C)Oc1ccc(Oc2cnc3cc(Cl)ccc3n2)cc1` (configuration not stated), for which the AC50 is 70 µM (active).
As to `CC(C)(c1ccc(O)cc1)c1ccc(O)cc1`, the molecule was called inactive.
Still for that read-out and setting: with `COc1c(Cl)ccc(Cl)c1C(=O)O` the entry was “inactive”.
The same measure, in the same setting: with `O=C(c1ccccc1)C1CCCCC1` the entry was “inactive”.
As for `CC(=O)[C@H]1CC[C@H]2[C@@H]3CCC4=CC(=O)CC[C@]4(C)[C@H]3CC[C@]12C`, the AC50 is 22.9 µM (active).
Regarding `COC(=O)c1ccc(I)cc1S(=O)(=O)NC(=O)Nc1nc(C)nc(OC)n1`, the outcome was inactive.
Consider `C#CCOC(=O)[C@@H](C)Oc1ccc(Oc2ncc(Cl)cc2F)cc1`, for which the AC50 was 50 µM (active).
For `COCCO`, the result was inactive.
The same measure, in the same setting: with `CCN(Cc1c(F)cccc1Cl)c1c([N+](=O)[O-])cc(C(F)(F)F)cc1[N+](=O)[O-]` the entry was “inactive”; with `CCCOC(=O)c1ccc(C(=O)OCCC)nc1`, “inactive”.
Same read-out and setting: with `CCCCCCC(C)OC(=O)COc1nc(F)c(Cl)c(N)c1Cl` (configuration not stated) the entry was “inactive”.
For `C[C@]12CC[C@@H]3c4ccc(O)cc4C[C@@H](CCCCCCCCCS(=O)CCCC(F)(F)C(F)(F)F)[C@H]3[C@@H]1CC[C@@H]2O` (some centres not stated), the AC50 was 12.7 µM (active).
In the case of `O=C(O)c1ccccc1`, the outcome was inactive.
On the same count and under the same terms, with `CCCCCOC(=O)COc1cc(N2C(=O)C3=C(CCCC3)C2=O)c(F)cc1Cl` the entry was “inactive”.
In the case of `CCCCOCCOCCOCc1cc2c(cc1CCC)OCO2`, the half-maximal activity concentration (AC50) is 17.8 µM (active).
For the molecule `CCOC(=O)C(C)Oc1ccc(Oc2nc3ccc(Cl)cc3o2)cc1` (configuration not stated), the outcome was inactive.
Still for that read-out and setting: with `CCCCOC(=O)[C@@H](C)Oc1ccc(Oc2ccc(C(F)(F)F)cn2)cc1` the entry was “inactive”.
As for `S=C([S-])NCCNC(=S)[S-].[Mn+2]`, the AC50 is 5.86 µM (active).
On the same count and under the same terms, with `C=CCOC(Cn1ccnc1)c1ccc(Cl)cc1Cl` (configuration not stated) the figure was 29 µM (active).
With `CCN(CC)C(=O)c1cccc(C)c1`, the call was inactive.
Turning to `N[C@@H](Cc1cc(I)c(Oc2ccc(O)c(I)c2)c(I)c1)C(=O)O`, the AC50 is 0.0111 µM (active).
Same read-out and setting: with `O=C(Nc1ccc([N+](=O)[O-])cc1Cl)c1cc(Cl)ccc1O` the figure was 4.31 µM (active).
For `CCSC(=O)N(CC(C)C)CC(C)C`, the molecule was classed as inactive.
Still for that read-out and setting: with `CCCN(CCC)c1c([N+](=O)[O-])cc(C(F)(F)F)c(N)c1[N+](=O)[O-]` the entry was “inactive”.
On the same count and under the same terms, with `COC(=O)CSc1cc(N=c2sc(=O)n3n2CCCC3)c(F)cc1Cl` the entry was “inactive”.
As for `S=C(S)NCCNC(=S)S.[Mn+2].[S-]C([S-])=NCCN=C([S-])[S-].[Zn+2]`, the AC50 was 3.66 µM (active) and 3.63 µM (active); the molecule was called inactive.

Read-out in the next test: NAD(P)H dehydrogenase [quinone] 1 (NQO1), NQO1 (gene 1728)
Kind of test: LTEA_HepaRG_NQO1: Life Technologies and Expression Analysis (LTEA) Assay for NAD(P)H dehydrogenase [quinone] 1 (NQO1) using HepaRG (AID 2283526). The conditions noted are these: mRNA level, 48 h; actives raise or lower the signal. An outline of the steps:
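Differentiated human HepaRG cells in serum-free induction medium, dosed in duplicate for 48 h at 8 half-log concentrations up to 100 uM in 0.5% DMSO. NQO1 mRNA by qRT-PCR normalized to ACTB, GAPDH, POLR2A; bidirectional fit versus DMSO baseline.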
For the molecule `COc1c(Cl)ccc(Cl)c1C(=O)O`, the result was inactive.
Still for that read-out and setting: with `O=C(c1ccccc1)C1CCCCC1` the entry was “inactive”.
Turning to `CC(=O)[C@H]1CC[C@H]2[C@@H]3CCC4=CC(=O)CC[C@]4(C)[C@H]3CC[C@]12C`, the AC50 is 62.1 µM (active).
On to `COCCO`, for which the molecule was called inactive.
In the case of `CCCOC(=O)c1ccc(C(=O)OCCC)nc1`, the call was inactive.
Still for that read-out and setting: with `CCCCCCC(C)OC(=O)COc1nc(F)c(Cl)c(N)c1Cl` (configuration not stated) the entry was “inactive”.
For `C[C@]12CC[C@@H]3c4ccc(O)cc4C[C@@H](CCCCCCCCCS(=O)CCCC(F)(F)C(F)(F)F)[C@H]3[C@@H]1CC[C@@H]2O` (some centres not stated), the AC50 was 0.0555 µM (active).
Consider `CCCCOCCOCCOCc1cc2c(cc1CCC)OCO2`, for which the result was inactive.
Same read-out and setting: with `CCOC(=O)C(C)Oc1ccc(Oc2nc3ccc(Cl)cc3o2)cc1` (configuration not stated) the entry was “inactive”; with `S=C([S-])NCCNC(=S)[S-].[Mn+2]`, “inactive”.
Same read-out and setting: with `CCN(CC)C(=O)c1cccc(C)c1` the entry was “inactive”.
On the same count and under the same terms, with `N[C@@H](Cc1cc(I)c(Oc2ccc(O)c(I)c2)c(I)c1)C(=O)O` the entry was “inactive”.
Take `O=C(Nc1ccc([N+](=O)[O-])cc1Cl)c1cc(Cl)ccc1O`: the concentration at half-maximal activity (AC50) is 13.4 µM (active).
Consider `CCCN(CCC)c1c([N+](=O)[O-])cc(C(F)(F)F)c(N)c1[N+](=O)[O-]`, for which the result was inactive.

Read-out in a further test: Nuclear factor erythroid 2-related factor 2 (Homo sapiens) (UniProt Q16236)
The test can be described thus: LTEA_HepaRG_NFE2L2: Life Technologies and Expression Analysis (LTEA) Assay for Nuclear factor erythroid 2-related factor 2 (NFE2L2) Transcription Factor using HepaRG (AID 2283527).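 As to outcome: TaqMan qRT-PCR transcript level normalised to ACTB GAPDH and POLR2A housekeeping genes.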 The conditions noted are these: mRNA level, 48 h; actives raise or lower the signal. Summed up: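 Transcript level of NFE2L2 is the read-out, measured by microfluidic TaqMan qRT-PCR and normalized to three housekeeping genes. Human HepaRG cultures received test chemical for 48 h at up to 100 uM in half-log steps. Gain or loss of signal is fitted relative to 0.5% DMSO.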
With `CCOC(=O)C(C)Oc1ccc(Oc2cnc3cc(Cl)ccc3n2)cc1` (configuration not stated), the call was inactive.
On the same count and under the same terms, with `CC(C)(c1ccc(O)cc1)c1ccc(O)cc1` the entry was “inactive”; with `COC(=O)c1ccc(I)cc1S(=O)(=O)NC(=O)Nc1nc(C)nc(OC)n1`, “inactive”.
On the same count and under the same terms, with `C#CCOC(=O)[C@@H](C)Oc1ccc(Oc2ncc(Cl)cc2F)cc1` the entry was “inactive”; with `COCCO`, “inactive”.
For the molecule `CCN(Cc1c(F)cccc1Cl)c1c([N+](=O)[O-])cc(C(F)(F)F)cc1[N+](=O)[O-]`, the AC50 was 50 µM (active).
Turning to `CCCCCCC(C)OC(=O)COc1nc(F)c(Cl)c(N)c1Cl` (configuration not stated), the call was inactive.
Still for that read-out and setting: with `O=C(O)c1ccccc1` the entry was “inactive”.
Still for that read-out and setting: with `CCCCCOC(=O)COc1cc(N2C(=O)C3=C(CCCC3)C2=O)c(F)cc1Cl` the entry was “inactive”.
Still for that read-out and setting: with `CCOC(=O)C(C)Oc1ccc(Oc2nc3ccc(Cl)cc3o2)cc1` (configuration not stated) the entry was “inactive”; with `CCCCOC(=O)[C@@H](C)Oc1ccc(Oc2ccc(C(F)(F)F)cn2)cc1`, “inactive”.
As for `C=CCOC(Cn1ccnc1)c1ccc(Cl)cc1Cl` (configuration not stated), the AC50 was 21.8 µM (active).
For the molecule `CCSC(=O)N(CC(C)C)CC(C)C`, the molecule was called inactive.
On the same count and under the same terms, with `COC(=O)CSc1cc(N=c2sc(=O)n3n2CCCC3)c(F)cc1Cl` the entry was “inactive”.

Read-out in the next test: succinate dehydrogenase complex iron sulfur subunit B (SDHB), SDHB (gene 6390)
Kind of test: LTEA_HepaRG_SDHB: Life Technologies and Expression Analysis (LTEA) Assay for succinate dehydrogenase complex iron sulfur subunit B (SDHB) using HepaRG (AID 2283528). The note with it: mRNA level, 48 h; actives raise or lower the signal. An outline of the steps:
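A human HepaRG culture in serum-free induction medium received test chemicals for 48 h over an eight-point range capped at 100 uM. SDHB expression change was quantified by qRT-PCR.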
Consider `CCOC(=O)C(C)Oc1ccc(Oc2cnc3cc(Cl)ccc3n2)cc1` (configuration not stated), for which the outcome was inactive.
For the molecule `CC(C)(c1ccc(O)cc1)c1ccc(O)cc1`, the AC50 was 0.005 µM (active) and the call was inactive.
For the molecule `COc1c(Cl)ccc(Cl)c1C(=O)O`, the outcome was inactive.
On the same count and under the same terms, with `O=C(c1ccccc1)C1CCCCC1` the entry was “inactive”.
`CC(=O)[C@H]1CC[C@H]2[C@@H]3CCC4=CC(=O)CC[C@]4(C)[C@H]3CC[C@]12C`: the AC50 was 88.6 µM (active).
As to `COC(=O)c1ccc(I)cc1S(=O)(=O)NC(=O)Nc1nc(C)nc(OC)n1`, the outcome was inactive.
For the molecule `C#CCOC(=O)[C@@H](C)Oc1ccc(Oc2ncc(Cl)cc2F)cc1`, the molecule was classed as inactive.
Still for that read-out and setting: with `COCCO` the entry was “inactive”; with `CCN(Cc1c(F)cccc1Cl)c1c([N+](=O)[O-])cc(C(F)(F)F)cc1[N+](=O)[O-]`, “inactive”; with `CCCOC(=O)c1ccc(C(=O)OCCC)nc1`, “inactive”.
Same read-out and setting: with `CCCCCCC(C)OC(=O)COc1nc(F)c(Cl)c(N)c1Cl` (configuration not stated) the entry was “inactive”.
For the molecule `C[C@]12CC[C@@H]3c4ccc(O)cc4C[C@@H](CCCCCCCCCS(=O)CCCC(F)(F)C(F)(F)F)[C@H]3[C@@H]1CC[C@@H]2O` (some centres not stated), the half-maximal activity concentration (AC50) was 11.6 µM (active).
Take `O=C(O)c1ccccc1`: the molecule was classed as inactive.
Same read-out and setting: with `CCCCCOC(=O)COc1cc(N2C(=O)C3=C(CCCC3)C2=O)c(F)cc1Cl` the entry was “inactive”.
Same read-out and setting: with `CCCCOCCOCCOCc1cc2c(cc1CCC)OCO2` the entry was “inactive”; with `CCOC(=O)C(C)Oc1ccc(Oc2nc3ccc(Cl)cc3o2)cc1` (configuration not stated), “inactive”.
As for `CCCCOC(=O)[C@@H](C)Oc1ccc(Oc2ccc(C(F)(F)F)cn2)cc1`, the call was inactive.
Regarding `S=C([S-])NCCNC(=S)[S-].[Mn+2]`, the AC50 is 1.77 µM (active).
On to `C=CCOC(Cn1ccnc1)c1ccc(Cl)cc1Cl` (configuration not stated), for which the result was inactive.
Still for that read-out and setting: with `CCN(CC)C(=O)c1cccc(C)c1` the entry was “inactive”; with `N[C@@H](Cc1cc(I)c(Oc2ccc(O)c(I)c2)c(I)c1)C(=O)O`, “inactive”.
Regarding `O=C(Nc1ccc([N+](=O)[O-])cc1Cl)c1cc(Cl)ccc1O`, the AC50 was 2.68 µM (active).
For `CCSC(=O)N(CC(C)C)CC(C)C`, the molecule was classed as inactive.
Same read-out and setting: with `CCCN(CCC)c1c([N+](=O)[O-])cc(C(F)(F)F)c(N)c1[N+](=O)[O-]` the entry was “inactive”; with `COC(=O)CSc1cc(N=c2sc(=O)n3n2CCCC3)c(F)cc1Cl`, “inactive”.
Regarding `S=C(S)NCCNC(=S)S.[Mn+2].[S-]C([S-])=NCCN=C([S-])[S-].[Zn+2]`, the AC50 was 601 nM (active) and 552 nM (active) and 792 nM (active).

The values are drawn from PubChem BioAssay (EPA / NIEHS).
